Results filed as inconclusive are left out. Entries that show only a call come without a potency. Values without a mark were called inactive. Calls of active or inactive are those of the source. Unless noted, the call rests on the fitted dose curve; in most records, active means well fitted curve in the direction sought with a large enough effect in the repeat runs; inconclusive means weak or mixed curves; inactive means no such curve, though single readings can be large; an effect the other way counts as inactive or inconclusive.
What was measured:
[1] = qHTS assay to identify small molecule agonists of the RXR signaling pathway - cell viability counter screen (AID 1159529); further: nearly all actives have a fitted effect of over 50% in size; further: potency means the concentration at half of the fitted maximal effect
Procedure, shortened: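 Steps: seed RXR-alpha-UAS-bla HEK 293T cells in assay medium containing 2% charcoal-stripped FBS; incubate 5 hr; add compounds in DMSO; incubate 16 hr at 37 C; after the bla read, add CellTiter-Glo and read luminescence at 30 min.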

[2] = qHTS assay to identify small molecule antagonists of the retinoid acid receptor (RAR) signaling pathway - cell viability counter screen (AID 1159551); further: nearly all actives have a fitted effect of over 35% in size; further: potency means the concentration at half of the fitted maximal effect
Procedure, shortened: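 Retinol-stimulated (1 uM final) C3RL4 cells, compound 6 h, 37 C; readout CellTiter-Glo luminescence (ATP) after 30 min RT incubation.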

[3] = qHTS assay to identify small molecule antagonists of the retinoic acid receptor (RAR) signaling pathway (AID 1159552; further: nearly all actives have a fitted effect of over 50% in size; further: potency means the concentration at half of the fitted maximal effect)
Procedure, shortened: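 Retinol at 1 uM final stimulated RARE-luciferase expression in C3RL4 cells exposed to test compounds for 6 hr at 37 C. Reduced luminescence, read 30 min after detection reagent, indicated pathway antagonism.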

[4] = qHTS assay to identify small molecule agonists of the retinoic acid receptor (RAR) signaling pathway (AID 1159553); further: potency means the concentration at half of the fitted maximal effect
Procedure, shortened: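 Reporter readout comes from luciferase under RARE control in C3RL4 cells; compound exposure lasts 6 hr at 37 C in 5% CO2, and luminescence is recorded following a 30 min room-temperature incubation with reagent.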

[5] = qHTS assay to identify small molecule antagonists of the estrogen related receptor (ERR) signaling pathway from Tox21 library - cell viability counter screen (AID 1224834); further: nearly all actives have a fitted effect of over 30% in size; further: potency means the concentration at half of the fitted maximal effect
Procedure, shortened: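 After 17.5 h of compound exposure at 37 C, ERR cells are incubated with CellTiter-Fluor for 30 min and fluorescence intensity serves as the viability measure.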

[6] = target: Luciferin 4-monooxygenase (Photinus pyralis) (UniProt P08659); experiment: qHTS assay to identify small molecule inhibitors of firefly luciferase (AID 1224835); further: nearly all actives have a fitted effect of over 25% in size; further: potency means the concentration at half of the fitted maximal effect
Chain of Luciferin 4-monooxygenase (Photinus pyralis) (P08659 whole entry, looked up): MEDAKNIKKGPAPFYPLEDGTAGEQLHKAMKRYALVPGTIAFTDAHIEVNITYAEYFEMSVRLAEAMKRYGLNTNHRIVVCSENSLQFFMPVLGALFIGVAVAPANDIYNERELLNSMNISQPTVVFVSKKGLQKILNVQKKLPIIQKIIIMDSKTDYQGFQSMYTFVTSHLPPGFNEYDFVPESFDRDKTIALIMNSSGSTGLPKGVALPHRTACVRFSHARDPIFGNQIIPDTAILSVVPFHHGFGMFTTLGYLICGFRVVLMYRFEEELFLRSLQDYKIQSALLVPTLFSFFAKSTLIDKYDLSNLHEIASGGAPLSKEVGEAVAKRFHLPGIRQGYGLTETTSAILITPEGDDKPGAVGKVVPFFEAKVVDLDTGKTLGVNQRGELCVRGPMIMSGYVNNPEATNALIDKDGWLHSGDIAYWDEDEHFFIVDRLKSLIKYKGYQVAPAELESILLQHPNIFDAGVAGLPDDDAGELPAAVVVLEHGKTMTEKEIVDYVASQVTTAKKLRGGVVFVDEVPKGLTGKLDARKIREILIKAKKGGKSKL
Procedure, shortened: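 Biochemical qHTS: compounds run as interplate titrations against purified firefly enzyme, with D-luciferin and ATP each at its KM concentration. Light output recorded by CCD imaging.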

[7] = qHTS assay to identify small molecule agonists of the constitutive androstane receptor (CAR) signaling pathway - cell viability counter screen (AID 1224836); further: nearly all actives have a fitted effect of over 45% in size; further: potency means the concentration at half of the fitted maximal effect
Procedure, shortened: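 Cells were seeded and incubated 4 hrs. Compounds were added across 15 concentrations together with PK11195 at 0.75 uM final. Plates were incubated 23 hrs at 37 C. CellTiter-Fluor was added and fluorescence measured.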

[8] = qHTS assay to identify small molecule antagonists of the constitutive androstane receptor (CAR) signaling pathway - cell viability counter screen (AID 1224837); further: nearly all actives have a fitted effect of over 45% in size; further: potency means the concentration at half of the fitted maximal effect
Procedure, shortened: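 Counter screen run in HepG2-CYP2B6-hCAR cells: 4 hr settle, compound titration (15 concentrations) with 50 nM CITCO, 23 hr at 37 C/5% CO2, CellTiter-Fluor fluorescence.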

[9] = target: Nuclear receptor subfamily 1 group I member 3 (Homo sapiens) (UniProt Q14994); experiment: qHTS assay to identify small molecule antagonists of the constitutive androstane receptor (CAR) signaling pathway (AID 1224838);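 further: HepG2 cells stably expressing hCAR with CYP2B6 luciferase reporter stimulated by CITCO; nearly all actives have a fitted effect of over 40% in size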; further: potency means the concentration at half of the fitted maximal effect
Chain of Nuclear receptor subfamily 1 group I member 3 (Homo sapiens) (Q14994 whole entry, looked up): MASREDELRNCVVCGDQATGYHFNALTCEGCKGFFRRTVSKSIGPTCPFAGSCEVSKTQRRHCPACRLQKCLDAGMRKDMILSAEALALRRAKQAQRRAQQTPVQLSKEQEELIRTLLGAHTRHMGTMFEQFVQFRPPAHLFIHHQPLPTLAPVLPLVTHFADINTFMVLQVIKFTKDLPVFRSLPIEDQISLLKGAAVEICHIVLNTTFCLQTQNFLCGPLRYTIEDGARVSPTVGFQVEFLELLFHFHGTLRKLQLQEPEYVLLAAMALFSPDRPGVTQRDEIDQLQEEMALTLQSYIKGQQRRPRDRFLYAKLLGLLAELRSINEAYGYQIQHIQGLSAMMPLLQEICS
Procedure, shortened: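 Cell line: HepG2 double-stable for hCAR and CYP2B6-2.2kb reporter. Agonist: CITCO, 50 nM final. Compounds: 15 concentrations, 24 h, 37 C. Detection: ONE-Glo luminescence.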

[10] = target: Nuclear receptor subfamily 1 group I member 3 (Homo sapiens) (UniProt Q14994); experiment: qHTS assay to identify small molecule agonists of the constitutive androstane receptor (CAR) signaling pathway (AID 1224839); further: nearly all actives have a fitted effect of over 15% in size; further: potency means the concentration at half of the fitted maximal effect
Procedure, shortened: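 Cells were plated and incubated 4 hrs, then dosed with compounds at 15 concentrations. PK11195 was added to 0.75 uM final. After 24 hrs at 37 C, luciferase luminescence was measured.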

[11] = qHTS assay to identify small molecule antagonists of the estrogen related receptor signaling pathway with the pleiotropic PPARgamma coactivator (PGC) from Tox21 10K library (AID 1224841; call rule not given here; further: actives are mostly falling curves and most rising ones were filed inactive; nearly all actives have a fitted effect of over 50% in size; further: potency means the concentration at half of the fitted maximal effect)
Procedure, shortened: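 qHTS antagonist format: PGC/ERR cells, 2k/well, compound in DMSO by pin transfer after 6 h attachment, 18 h treatment at 37 C, One-Glo luminescence read at 30 min.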

[12] = qHTS assay to identify small molecule agonists of the estrogen related receptor signaling pathway with the pleiotropic PPARgamma coactivator (PGC) from Tox21 10K library (AID 1224842); further: nearly all actives have a fitted effect of over 15% in size
Procedure, shortened: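 PGC/ERR reporter cell line, 2,000 cells per well, incubated 6 h at 37 C before 23 nL compound in DMSO was added. After 18 h at 37 C, One-Glo luminescence read following 30 min at room temperature.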

[13] = target: Thyrotropin receptor (Homo sapiens) (UniProt P16473); experiment: qHTS assay to identify small molecule agonists of the thyroid stimulating hormone receptor (TSHR) signaling pathway (AID 1224843; calls by dose curve; further: nearly all actives have a fitted effect of over 45% in size; further: potency means the concentration at half of the fitted maximal effect)
Chain of Thyrotropin receptor (Homo sapiens) (P16473 whole entry, looked up): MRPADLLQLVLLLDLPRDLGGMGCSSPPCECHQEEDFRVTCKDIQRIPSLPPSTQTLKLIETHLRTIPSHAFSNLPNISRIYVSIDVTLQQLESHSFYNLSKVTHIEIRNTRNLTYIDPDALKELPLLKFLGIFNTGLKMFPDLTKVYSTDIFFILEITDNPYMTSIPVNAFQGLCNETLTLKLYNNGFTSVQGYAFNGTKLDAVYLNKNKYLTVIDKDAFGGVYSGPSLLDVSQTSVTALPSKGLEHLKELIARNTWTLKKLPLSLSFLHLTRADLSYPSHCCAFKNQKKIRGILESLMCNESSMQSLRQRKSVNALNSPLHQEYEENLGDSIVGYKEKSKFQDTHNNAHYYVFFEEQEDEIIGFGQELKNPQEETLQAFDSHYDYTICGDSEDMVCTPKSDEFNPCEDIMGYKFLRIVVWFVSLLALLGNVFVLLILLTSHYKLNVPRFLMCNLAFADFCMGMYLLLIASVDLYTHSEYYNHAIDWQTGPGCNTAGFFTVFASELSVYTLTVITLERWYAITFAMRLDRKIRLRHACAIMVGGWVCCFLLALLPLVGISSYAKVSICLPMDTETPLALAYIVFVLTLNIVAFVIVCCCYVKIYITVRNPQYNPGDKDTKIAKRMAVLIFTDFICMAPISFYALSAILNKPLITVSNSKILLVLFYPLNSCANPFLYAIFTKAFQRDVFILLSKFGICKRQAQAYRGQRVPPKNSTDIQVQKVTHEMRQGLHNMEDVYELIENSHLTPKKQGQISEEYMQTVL
Procedure, shortened: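 TSHR-HEK293 cells in agonist mode, 30 min room-temperature step, then cAMP measured by competitive HTRF (cAMP-d2 with anti-cAMP cryptate) after 1 h at room temperature. Tested at 15 concentrations in triplicate.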

[14] = qHTS assay to identify small molecule antagonists of the estrogen related receptor signaling pathway with the pleiotropic PPARgamma coactivator (PGC) from Tox21 10K library - cell viability counter screen (AID 1224840; active means well fitted cell-killing curve with a large enough effect in the repeat runs, not every such curve was filed as active; further: nearly all actives have a fitted effect of over 40% in size; further: potency means the concentration at half of the fitted maximal effect)
Procedure, shortened: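 Following seeding of 2,000 PGC/ERR cells/well and 6 hours' incubation, test compounds were delivered in DMSO. The plates then sat 17.5 hours at 37 C before a fluorogenic live-cell protease reagent (CellTiter-Fluor) was read after 30 min.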

[15] = qHTS assay to identify small molecule antagonists of the estrogen related receptor (ERR) signaling pathway - cell viability counter screen (AID 1224818); further: series mostly up to about 46 µM
Procedure, shortened: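 After a 6 h pre-incubation, ERR cells were dosed by pin tool with compounds, positive/negative controls or DMSO alone. Following 17.5 h at 37 C and 30 min with CellTiter-Fluor, fluorescence was recorded.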

[16] = qHTS assay to identify small molecule antagonists of the estrogen related receptor signaling pathway with the pleiotropic PPARgamma coactivator (PGC) cell viability counter screen (AID 1224822; further: series mostly up to about 46 µM)
Procedure, shortened: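 PGC/ERR cells were plated at 2,000 per well and allowed 6 h to settle before compound addition. Following 17.5 h at 37 C, CellTiter-Fluor reagent was added and fluorescence was read 30 min later.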

[17] = qHTS assay to identify small molecule antagonists of the estrogen related receptor (ERR) signaling pathway (AID 1224819;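 further: luminescence from an ERR-driven luciferase reporter measured with One-Glo reagent; series mostly up to about 46 µM; nearly all actives have a fitted effect of over 50% in size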)
Procedure, shortened: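 Luminescence readout (One-Glo, 30 min, RT) of ERR cell line after 18 h compound exposure at 37 C; cells seeded 2,000/well, pre-incubated 6 h, compounds pinned from DMSO stocks.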

[18] = qHTS assay to identify small molecule agonists of the estrogen related receptor (ERR) signaling pathway (AID 1224820)
Procedure, shortened: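 Cells: ERR line from NTP, 2,000/well. Pre-incubation 6 h, 37 C/5% CO2. Compound (DMSO) pin transfer, 18 h 37 C. One-Glo, 30 min RT, luminescence.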

[19] = system: estrogen-related receptor alpha (ERRalpha) with PGC-1alpha coactivator, human; experiment: qHTS assay to identify small molecule antagonists of the estrogen related receptor signaling pathway with the pleiotropic PPARgamma coactivator (PGC) (AID 1224821; calls by dose curve)
Procedure, shortened: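 Luminescent read-out (One-Glo, 30 min at room temperature) following 18 h treatment of PGC/ERR cells at 37 C with compounds delivered in DMSO. Cells had settled 6 h at 37 C/5% CO2 before dosing.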

[20] = qHTS assay to identify small molecule agonists of the estrogen related receptor signaling pathway with the pleiotropic PPARgamma coactivator (PGC) (AID 1224823)
Procedure, shortened: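 Steps: plate PGC/ERR cells at 2,000 cells/well; incubate 6 h, 37 C/5% CO2; pin-transfer compounds (DMSO); incubate 18 h, 37 C; add One-Glo; 30 min RT; read luminescence.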

SMILES | Potency [1] | Potency [2] | Potency [3] | Potency [4] | Potency [5] | Potency [6] | Potency [7] | Potency [8] | Potency [9] | Potency [10] | Potency [11] | Potency [12] | Potency [13] | Potency [14] | outcome [15] | outcome [16] | outcome [17] | outcome [18] | outcome [19] | outcome [20]
CCCCCCCCCO | inactive | inactive | inactive | inactive | inactive | inactive | inactive | inactive | inactive | inactive | inactive | inactive | inactive | – | – | – | – | – | – | –
CCCCCCOC(=O)CCC | inactive | inactive | inactive | inactive | inactive | inactive | inactive | inactive | – | inactive | – | – | inactive | inactive | – | – | – | – | – | –
c1ccc(CNCc2ccccc2)cc1 | inactive | inactive | inactive | inactive | inactive | inactive | inactive | inactive | inactive | inactive | – | – | inactive | inactive | – | – | – | – | – | –
CC(C)(C)C1CCCCC1O (stereo not given) | inactive | inactive | inactive | inactive | inactive | inactive | inactive | inactive | inactive | inactive | – | – | inactive | inactive | – | – | – | – | – | –
CC(=O)/C(C)=C/C1C(C)=CCCC1(C)C (stereo not given) | inactive | inactive | inactive | inactive | inactive | inactive | inactive | inactive | inactive | inactive | inactive | inactive | inactive | inactive | – | – | – | – | – | –
O=C(c1ccccc1)c1ccc2n1CCC2C(=O)O (stereo not given) | inactive | inactive | inactive | 13.3 µM (active) | inactive | – | inactive | inactive | – | – | – | – | – | inactive | inactive | inactive | – | – | – | –
O=C(Cl)c1c(Cl)cccc1Cl | inactive | inactive | inactive | inactive | inactive | inactive | inactive | inactive | – | inactive | – | – | inactive | – | – | – | – | – | – | –
Cc1ccc(C)o1 | inactive | inactive | inactive | inactive | inactive | inactive | inactive | inactive | inactive | inactive | inactive | inactive | inactive | inactive | – | – | – | – | – | –
CC1CCc2cc(F)cc3c(=O)c(C(=O)O)cn1c23 (stereo not given) | inactive | inactive | inactive | inactive | inactive | inactive | inactive | inactive | inactive | – | – | – | inactive | – | – | – | – | – | – | –
CC(C)NCC(O)c1cc(O)cc(O)c1 (stereo not given) | inactive | inactive | inactive | inactive | inactive | inactive | inactive | – | inactive | – | – | – | 10.6 µM (active) | inactive | inactive | inactive | inactive | inactive | inactive | inactive
CC(C(=O)O)c1ccc(C(=O)c2ccccc2)s1 (stereo not given) | inactive | inactive | inactive | 8.41 µM (active) | inactive | 15.5 µM (active) | inactive | inactive | – | 16.8 µM (active) | – | – | – | inactive | – | – | – | – | – | –
CC(O)C1CCCCC1 (stereo not given) | inactive | inactive | inactive | inactive | inactive | inactive | inactive | inactive | inactive | inactive | inactive | inactive | inactive | inactive | – | – | – | – | – | –
CCN1CCC[C@H]1CNC(=O)c1c(OC)ccc(Br)c1OC | inactive | inactive | inactive | inactive | inactive | inactive | inactive | inactive | – | – | – | – | inactive | inactive | – | – | – | – | – | –
C=C(C)C(=O)OCCN(C)C | inactive | inactive | inactive | inactive | inactive | inactive | inactive | inactive | inactive | inactive | – | – | – | inactive | – | – | – | – | – | –
NC(N)=NN=C(/C=C/c1ccc([N+](=O)[O-])o1)/C=C/c1ccc([N+](=O)[O-])o1 | 8.49 µM (active) | 13.3 µM (active) | 7.5 µM (active) | 2.11 µM (active) | 2.98 µM (active) | 27.5 µM (active) | 3.35 µM (active) | 2.37 µM (active) | 2.98 µM (active) | inactive | 6.68 µM (active) | – | inactive | 2.98 µM (active) | – | – | – | – | – | –
CCN(CC)C(C)=O | inactive | inactive | inactive | inactive | inactive | inactive | inactive | inactive | inactive | inactive | inactive | inactive | inactive | inactive | – | – | – | – | – | –
CC(=O)Nc1ccc(/C=N/NC(N)=S)cc1 | inactive | inactive | inactive | inactive | inactive | inactive | inactive | inactive | – | inactive | – | – | inactive | – | – | – | – | – | – | –
CC(C)CCCCCCOC(=O)c1ccc(C(=O)OCCCCCCC(C)C)c(C(=O)OCCCCCCC(C)C)c1 | inactive | inactive | inactive | inactive | inactive | inactive | inactive | inactive | inactive | inactive | – | – | inactive | inactive | – | – | – | – | – | –
O=C(/C=C/c1ccc(O)c(O)c1)O[C@@H]1C[C@](O)(C(=O)O)C[C@@H](O)[C@H]1O | inactive | inactive | inactive | inactive | inactive | inactive | inactive | inactive | – | – | – | – | – | inactive | – | – | – | – | – | –

From PubChem BioAssay (Tox21)
